From PubChem BioAssay
Calls of active or inactive are those of the source.

Legend:
[1] = optical density shifts of acrAB sulA E. coli – strain DRC41, OD650, 48 h, E. coli filamentation inducer project, primary screen (AID 1152); conditions: higher = more signal, called active from +8 up or from −8 down;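 also: E. coli MC1000 strain DRC41 lacking acrAB efflux pump and sulA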
[2] = probe aLefty1 binding on compound microarray – biochemical, small-molecule microarray, 635/667 nm fluorescence, primary screen (AID 1153); conditions: higher = more signal;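 also: score merges spot fluorescence with signal-to-noise ratio from the scanned slide images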
[3] = plasmodial surface anion channel blockers, osmotic lysis – cell-based, P. falciparum Indochina, OD700, 1 h, primary screen (AID 1154); conditions: P. falciparum Indochina infected RBC osmotic lysis, higher = more signal, called active from +8 up or from −8 down
[4] = plasmodial surface anion channel blockers, osmotic lysis – cell-based, P. falciparum Indochina, OD700, 2 h, primary screen (AID 1155);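 also: lysis reports solute entry through the parasite surface anion channel PSAC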; conditions: P. falciparum Indochina infected erythrocytes, higher = more signal, called active from +8 up or from −8 down
[5] = changes in parasitized red cell lysis, either direction – P. falciparum Indochina, OD700, 3 h, PSAC antagonist project, primary screen (AID 1156); conditions: P. falciparum-infected erythrocytes, osmotic lysis, higher = more signal, called active from +8 up or from −8 down
[6] = plasmodial surface anion channel blockers, osmotic lysis – cell-based, P. falciparum Indochina, OD700, 18 h, primary screen (AID 1157); conditions: P. falciparum Indochina infected erythrocytes, osmotic lysis OD700, 18 h; higher = more signal, called active from +8 up or from −8 down
[7] = S6 kinase pathway phospho-S6 level changes – cell-based, A549, cytoblot, luminescence, serum-stimulated, primary screen (AID 1158); conditions: 5 h, higher = more signal;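 also: serum-stimulated A549 lung adenocarcinoma cells; signal is phosphorylated S6 detected by cytoblot immunostaining with HRP secondary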
[8] = target: NADPH oxidase 2 (Homo sapiens) (UniProt P04839); assay: compounds shifting NOX2 Amplex Red fluorescence – cell-based, HEK293-NOX2, PMA-stimulated, NOX inhibitor project, primary screen (AID 1159); conditions: 45 min, higher = more signal, called active from +8 up or from −8 down; also: test concentration not given here
Sequence of NADPH oxidase 2 (Homo sapiens) (P04839 whole entry, looked up): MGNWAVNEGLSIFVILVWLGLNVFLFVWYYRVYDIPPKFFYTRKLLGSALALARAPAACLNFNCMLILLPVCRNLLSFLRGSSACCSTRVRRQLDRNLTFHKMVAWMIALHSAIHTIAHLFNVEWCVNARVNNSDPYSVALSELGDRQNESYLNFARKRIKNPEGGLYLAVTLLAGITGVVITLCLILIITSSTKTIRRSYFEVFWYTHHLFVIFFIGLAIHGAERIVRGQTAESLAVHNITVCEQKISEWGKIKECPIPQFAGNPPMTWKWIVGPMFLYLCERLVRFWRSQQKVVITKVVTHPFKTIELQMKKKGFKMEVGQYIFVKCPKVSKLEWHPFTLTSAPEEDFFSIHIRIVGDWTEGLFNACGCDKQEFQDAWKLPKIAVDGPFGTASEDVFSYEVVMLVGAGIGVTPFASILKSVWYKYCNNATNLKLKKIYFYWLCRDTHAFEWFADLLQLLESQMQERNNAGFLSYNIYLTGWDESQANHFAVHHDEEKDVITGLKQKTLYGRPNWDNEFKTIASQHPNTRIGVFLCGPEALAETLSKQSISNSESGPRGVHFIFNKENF

[9] = target: NADPH oxidase 4 (Homo sapiens) (UniProt Q9NPH5); assay: compounds shifting NOX4 Amplex Red fluorescence – cell-based, HEK293-NOX4, tetracycline-induced, NOX inhibitor project, primary screen (AID 1160); conditions: HEK293-NOX4, Amplex Red H2O2 fluorescence, 45 min; higher = more signal, called active from +8 up or from −8 down
Sequence of NADPH oxidase 4 (Homo sapiens) (Q9NPH5 whole entry, looked up): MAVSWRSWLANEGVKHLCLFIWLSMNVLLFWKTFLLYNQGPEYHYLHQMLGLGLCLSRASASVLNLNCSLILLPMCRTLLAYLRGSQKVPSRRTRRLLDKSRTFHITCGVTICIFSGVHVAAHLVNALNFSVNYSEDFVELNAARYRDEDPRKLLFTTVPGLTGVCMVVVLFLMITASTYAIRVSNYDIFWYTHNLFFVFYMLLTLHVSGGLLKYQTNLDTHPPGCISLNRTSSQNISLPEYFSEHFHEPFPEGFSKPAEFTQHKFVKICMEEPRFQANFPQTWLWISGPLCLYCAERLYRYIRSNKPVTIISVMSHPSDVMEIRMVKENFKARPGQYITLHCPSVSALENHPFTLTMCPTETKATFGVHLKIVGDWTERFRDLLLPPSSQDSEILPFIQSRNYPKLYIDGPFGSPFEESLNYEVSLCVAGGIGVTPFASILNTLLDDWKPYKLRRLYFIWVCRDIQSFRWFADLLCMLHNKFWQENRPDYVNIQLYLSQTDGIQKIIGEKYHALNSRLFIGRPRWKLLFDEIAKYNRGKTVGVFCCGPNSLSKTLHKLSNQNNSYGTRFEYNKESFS

[10] = target: NADPH oxidase 5 (Homo sapiens) (UniProt Q96PH1); assay: compounds shifting NOX5 Amplex Red fluorescence – cell-based, HEK293-NOX5, NOX inhibitor project, primary screen (AID 1161); conditions: HEK293-NOX5, ionomycin, 45 min, higher = more signal
Sequence of NADPH oxidase 5 (Homo sapiens) (Q96PH1 whole entry, looked up): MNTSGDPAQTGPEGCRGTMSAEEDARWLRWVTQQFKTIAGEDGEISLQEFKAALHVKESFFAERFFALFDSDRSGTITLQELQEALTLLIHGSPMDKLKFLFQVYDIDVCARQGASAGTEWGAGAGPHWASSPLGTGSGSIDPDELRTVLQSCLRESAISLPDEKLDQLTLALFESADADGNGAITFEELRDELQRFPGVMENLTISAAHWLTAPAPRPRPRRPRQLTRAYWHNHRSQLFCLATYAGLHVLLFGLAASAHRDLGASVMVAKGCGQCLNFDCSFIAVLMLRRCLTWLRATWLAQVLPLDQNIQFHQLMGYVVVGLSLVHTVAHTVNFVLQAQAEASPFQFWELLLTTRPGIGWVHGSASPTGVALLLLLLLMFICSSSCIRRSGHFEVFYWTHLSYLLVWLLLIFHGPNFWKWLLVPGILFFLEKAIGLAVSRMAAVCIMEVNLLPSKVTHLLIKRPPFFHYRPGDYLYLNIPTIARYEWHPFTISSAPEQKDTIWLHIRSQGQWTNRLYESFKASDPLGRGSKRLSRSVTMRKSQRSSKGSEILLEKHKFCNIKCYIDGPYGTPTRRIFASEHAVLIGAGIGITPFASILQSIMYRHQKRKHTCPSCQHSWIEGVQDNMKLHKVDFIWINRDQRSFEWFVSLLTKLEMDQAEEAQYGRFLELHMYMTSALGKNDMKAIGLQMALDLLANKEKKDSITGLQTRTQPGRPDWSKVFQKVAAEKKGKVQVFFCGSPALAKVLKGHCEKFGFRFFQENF

[11] = compound effects on lung adenocarcinoma cell viability – A549, calcein-AM fluorescence, 48 h, basal, profiling panel (AID 1162); conditions: higher = more signal; also: test concentration not given here
[12] = compound effects on differentiated 3T3-L1 adipocyte viability – cell-based, 3T3-L1 adipocytes, calcein-AM fluorescence, 48 h, basal, profiling panel (AID 1163); conditions: 3T3-L1 adipocytes viability, higher = more signal; also: test concentration not given here
[13] = compound effects on hepatocellular carcinoma cell viability – HepG2, calcein-AM fluorescence, 48 h, basal, profiling panel (AID 1164); conditions: higher = more signal; also: test concentration not given here
[14] = compound effects on multiple myeloma cell viability – MM1S, calcein-AM fluorescence, 48 h, basal, profiling panel (AID 1165); conditions: higher = more signal; also: test concentration not given here
[15] = calcein-AM signal in unstimulated myeloma cells – cell-based, calcein-AM fluorescence, 48 h, PK04 Diversity Set, profiling panel (AID 1166); conditions: RPMI8226 myeloma viability, higher = more signal;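 also: cells grown under basal conditions without added stimulus; test concentration not given here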
[16] = JC-1 mitochondrial signal, unstimulated HepG2 cells – cell-based, JC-1 fluorescence, 24 h, 100 nL compound, profiling panel (AID 1167); conditions: HepG2 mitochondrial potential, higher = more signal; also: test concentration not given here
[17] = JC-1 mitochondrial signal, unstimulated adipocytes – cell-based, JC-1 fluorescence, 3T3-L1 adipocytes, 24 h, 100 nL compound, profiling panel (AID 1168); conditions: JC-1 mitochondrial fluorescence, higher = more signal, called active from +8 up or from −8 down; also: test concentration not given here
[18] = JC-1 mitochondrial signal, unstimulated myeloma cells – cell-based, JC-1 fluorescence, RPMI8226, 24 h, 100 nL compound, profiling panel (AID 1169); conditions: JC-1 mitochondrial potential fluorescence, higher = more signal; also: test concentration not given here
[19] = JC-1 mitochondrial signal, unstimulated MM1S myeloma – cell-based, JC-1 fluorescence, 24 h, 100 nL compound, profiling panel (AID 1170); conditions: MM1S mitochondrial potential, higher = more signal; also: test concentration not given here
[20] = resazurin metabolic signal in A549 cells – cell-based, resazurin fluorescence, 24 h, PK04 Diversity Set, profiling panel (AID 1171); conditions: A549 viability, higher = more signal, called active from +8 up or from −8 down; also: test concentration not given here

Compound	z-score [1]	composite z-score [2]	z-score [3]	z-score [4]	z-score [5]	z-score [6]	z-score [7]	z-score [8]	z-score [9]	z-score [10]	z-score [11]	z-score [12]	z-score [13]	z-score [14]	z-score [15]	z-score [16]	z-score [17]	z-score [18]	z-score [19]	z-score [20]
CCOC(=O)CCN1C(=O)[C@H]2[C@@H]3C(=CC[C@H]2C1=O)C(=O)[C@H]1O[C@H]1[C@H]3O	0.244 (inactive)	-0.284	3.05 (inactive)	0.673 (inactive)	0.587 (inactive)	0.254 (inactive)	0.642	0.955 (inactive)	0.35 (inactive)	0.38	0.762	0.453	-0.564	-3.19	-3.72	-1.23	0.501 (inactive)	-1.1	-2.74	-0.899 (inactive)
CCOC(=O)[C@H](Cc1ccccc1)NC(=O)CCC1CC(OC(=O)NCc2cccc3ccccc23)CC2(CCCC(COC(=O)NCCc3ccc(Cl)cc3)O2)O1 (stereo not given in full)	-1.37 (inactive)	0.539	7.28 (inactive)	0.618 (inactive)	-0.552 (inactive)	-0.687 (inactive)	0.335	0.694 (inactive)	0.92 (inactive)	0.986	0.893	0.595	-0.397	0.248	0.859	-0.114	0.237 (inactive)	-0.185	-0.401	0.895 (inactive)
COC(=O)CC=C[C@@H](C)[C@@H](C=NOC[C@@H](O)[C@H]1O[C@@H]2OC(C)(C)O[C@@H]2[C@H]1O)OC	0.29 (inactive)	-0.0603	0.332 (inactive)	0.453 (inactive)	0.141 (inactive)	0.443 (inactive)	-0.332	0.144 (inactive)	-0.51 (inactive)	0.15	0.218	0.0495	0.0068	-0.952	0.216	0.103	-0.637 (inactive)	-0.199	0.781	-0.743 (inactive)
CC(C)[C@@H](OCc1ccccc1)[C@H](C)CON=C1[C@H]2CCn3c(=O)n(-c4ccccc4)c(=O)n3[C@H]2[C@H](O)[C@@H]2O[C@H]12	0.352 (inactive)	-0.186	0.509 (inactive)	-0.116 (inactive)	-0.171 (inactive)	0.245 (inactive)	-0.952	-0.662 (inactive)	0.202 (inactive)	-0.851	-0.27	-0.104	-1.31	-2.72	-2.22	-2.12	0.197 (inactive)	-0.654	-0.375	-1 (inactive)
C[C@@H](c1ccccc1)N1C(=O)[C@H]2[C@H]3[C@H](O)[C@H](O)CC(=NOC[C@@H](O)COCc4ccco4)[C@H]3CC[C@H]2C1=O	-0.309 (inactive)	-0.201	2.04 (inactive)	-0.0645 (inactive)	0.33 (inactive)	0.332 (inactive)	-0.632	-1.37 (inactive)	0.529 (inactive)	0.122	-0.428	0.565	-0.187	0.352	-1.83	-0.137	-0.387 (inactive)	-0.84	-0.0829	-0.268 (inactive)
COc1ccc(O[C@H]2C=C[C@@H](c3ccccc3)O[C@@H]2CON=C(C)CCN2CCCc3nc(C)c(C)cc32)cc1	0.379 (inactive)	0.0341	4.35 (inactive)	0.711 (inactive)	0.938 (inactive)	0.588 (inactive)	-0.121	-1.81 (inactive)	-0.049 (inactive)	-0.297	0.0505	-0.351	-0.491	-2.13	-2.37	2.98	-0.853 (inactive)	0.414	-0.294	0.154 (inactive)
CC(C)CON=C1C[C@@H](O)[C@@H](O)[C@@H]2[C@@H]3C(=O)N(Cc4ccccc4)C(=O)[C@@H]3CC[C@H]12	-1.41 (inactive)	-0.249	1.12 (inactive)	-1.19 (inactive)	0.99 (inactive)	-1.6 (inactive)	0.0105	1.48 (inactive)	0.209 (inactive)	0.588	-0.216	0.785	-0.155	0.825	-0.48	0.974	-1.26 (inactive)	-0.0623	-0.628	0.312 (inactive)
CCOC(=O)CCN1C(=O)[C@H]2[C@H]3[C@H](O)[C@H](O)CC(=NNC(=O)OCC)[C@H]3CC[C@H]2C1=O	-0.793 (inactive)	-0.0611	3.88 (inactive)	0.635 (inactive)	1 (inactive)	1.07 (inactive)	-0.242	0.415 (inactive)	-0.702 (inactive)	-4.72	-1.19	0.895	-0.418	-2.14	-3.78	-0.357	-1.19 (inactive)	-0.541	0.0724	-0.698 (inactive)
COC(=O)C(C(=O)OC)C1CCCC(=O)C1 (stereo not given)	-1.06 (inactive)	-0.284	0.69 (inactive)	-0.176 (inactive)	0.426 (inactive)	-0.29 (inactive)	0.649	-1.18 (inactive)	-1.61 (inactive)	0.921	0.219	0.585	-0.526	-0.68	-1.34	-0.108	-0.078 (inactive)	0.753	1.15	-1.14 (inactive)
